Source: PubChem (National Center for Advancing Translational Sciences (NCATS))
Rows were chosen to be rich in hits. Some 10% of all compounds tested hit in one or more screens of this group.
FLuc inh = blocks purified firefly luciferase enzyme activity | P08659 | Potency, µM (doses to about 115 µM), hits mostly inhibitors | AID 1347043 | actives 2.5% (n = 76,000) | purified P. pyralis luciferase, luminescence, biochemical; further: nearly all actives have a fitted effect of over 65% in size
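Luminescence read by CCD imaging after purified firefly luciferase (10nM final) was added to substrate buffer holding 10uM D-luciferin and 10uM ATP, pH 7.5, pre-dosed with compound.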
3T3 cytotox = cytotoxic compounds in NIH 3T3 cells. NIH 3T3 viability, CellTiter-Glo ATP luminescence, 48-72 h. Potency, µM (top dose mostly 96.7 µM), inactives show at the highest dose activity change, negative = cytotoxicity, most hits filed as inhibitors. actives 4.3% (n = 94,000). AID 1345082; further: nearly all actives have a fitted effect of over 55% in size
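ATP-dependent luminescence (CellTiter-Glo) served as the viability signal for NIH 3T3 cells treated with compound for 48 or 72 hr at 37 °C.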
hNpr1 antagonist = human Npr1 receptor antagonism. HEK293 hNpr1 GloSensor cGMP, ANP-stimulated luminescence. Potency, µM (highest dose often 46.3 µM), inactives show top-dose activity change, negative = inhibition, actives largely listed as inhibitors. actives 1.6% (n = 76,000); calls by dose curve; further: nearly all actives have a fitted effect of over 60% in size
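HEK293 cells stably expressing human Npr1 and cGMP GloSensor pGS-40F, loaded 2 h with 2% GloSensor reagent, given compound 30 min at room temperature. Luminescence read before and 20 min after 0.1 nM hNppA.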
GPT2 inhibitor = GPT2 alanine aminotransferase inhibition. Q8TD30. Recombinant GPT2, coupled pyruvate oxidase/HRP Amplex Red fluorescence. Potency, µM (series often up to 57.7 µM), for inactives: at the highest dose activity change, negative = inhibition, hits mostly inhibitors. actives 0.25% (n = 100,000). AID 1671188; further: nearly all actives have a fitted effect of over 60% in size
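Fluorescence of coupled pyruvate oxidase/HRP/Amplex Red system (50uM Amplex, 30 min, dark) reports pyruvate formed by GPT2. Enzyme reaction: 10ng/uL GPT2, 2mM L-alanine, 250uM a-KG, 30 min room temperature, pH 7.5; 50uM AOA control.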
HEK cytotox = kills HEK 293 cells | HEK 293 viability, ATP luminescence (CellTiter-Glo), 48-72 h | Potency, µM (doses to about 115 µM), for inactives: at the top dose activity change, negative = cytotoxicity, actives largely listed as inhibitors | AID 1345083 | actives 6.6% (n = 94,000); further: nearly all actives have a fitted effect of over 60% in size
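HEK 293 cells seeded at 250 cells/well were exposed to compound for 48 or 72 hr at 37 degree Celsius. Viability taken as ATP content by CellTiter-Glo luminescence.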
* hit, by the source's call; i = inactive; ? = inconclusive; · = not tested or not shown; [ ] = remark or other dose. Unless noted, the call rests on the fitted dose curve; in most records, active means well fitted curve in the direction sought with a large enough effect; inconclusive means small, poorly fitted or top-dose-only effect, or another doubt; inactive means no such curve, though single readings can be large; an effect the other way counts as inactive or inconclusive. On the % scale 0 is the no-effect control and ±100 the full control effect; potency means the concentration at half of the fitted maximal effect.

SMILES | FLuc inh | 3T3 cytotox | hNpr1 antagonist | GPT2 inhibitor | HEK cytotox
CN1C2CCC1CC(OC(=O)N1Cc3ccccc3NC1=O)C2 (stereo unspecified) | · | · | · | 0% | ·
COc1cc2c(cc1Oc1ccccc1)NC(=O)C21CCN(C(=O)c2scnc2C)CC1 | i | ? | -17% | ? | 45µM*
COc1cc2c(cc1OCc1ccncc1)NC(=O)C21CCN(c2ccccn2)CC1 | i | ? | -27%[70.6 µM] | 4%[88.5 µM] | ?
COC(=O)C1(C)CCC(O)C2(C)c3c(O)cc(C(C)C)cc3C(O)C(OC(C)=O)C12 (stereo unspecified) | · | · | · | i | ·
COc1cccc([C@@H]2CCN(Cc3cc4ccccc4n(C)c3=O)C[C@H]2O)c1 | i | ? | -4% | i | ?
Cn1nc(-c2ccc3ccccc3c2)cc1[C@H]1CN2CC[C@H]1C[C@@H]2CNC(=O)Nc1cccc(C#N)c1 | i | 45µM* | 4% | i | ?
Cc1cc(C(F)(F)F)nn1CC(=O)N1[C@H]2CC[C@@H]1c1cnc(-c3ccc(F)cc3)nc1C2 | i | -20% | -3% | i | -6%
O=C(Nc1ccc2n(c1=O)C[C@H]1C[C@@H]2CN(C(=O)c2ccccc2)C1)NC1CCCCC1 | ? | -19%[174 µM] | 1%[70.6 µM] | -3%[88.5 µM] | -2%[172 µM]
COC[C@H]1CCCN1C[C@H]1CN2CC[C@H]1C[C@@H]2CNC(=O)c1ccc(C(F)(F)F)cc1 | i | ? | -1%[70.6 µM] | i | ?
COc1cc2c(cc1OCc1ccccc1)N(C(=O)c1ccn(C)n1)CC21CCN(C)CC1 | i | ? | 3% | -15% | -21%
COc1ccc2c(c1)C1(CCN(C(=O)C(C)(C)C)C1)C(=O)N2C (stereo unspecified) | i | -12% | -7% | i | ?
COc1ccc(CNC[C@H]2C[C@@H]3CCN2C[C@@H]3c2cc(C3CCCCC3)nn2C)cc1 | i | 28µM* | 3%[70.6 µM] | i | 32µM*
COc1ccc2c(c1)C1(CCN(S(=O)(=O)c3cccc(F)c3)C1)C(=O)N2C (stereo unspecified) | i | -19% | -9% | i | 45µM*
Cn1nc(-c2ccc3ccccc3c2)cc1[C@H]1CN2CC[C@H]1C[C@@H]2CNC(=O)NCc1ccccc1 | i | 18µM* | -12% | ? | ?
C#C[C@H]1CN2CC[C@H]1C[C@@H]2CNC(=O)c1ccc(-c2ccccc2)cc1 | i | 112µM* | 1%[70.6 µM] | i | 89µM*
C[C@H]1CCC[C@H](O)CCC/C=C/c2cc(O)cc(O)c2C(=O)O1 | · | · | · | i | ·
O=S(=O)(NC[C@H]1C[C@@H]2CCN1C[C@@H]2CN1CCc2ccccc21)c1ccc(Cl)cc1 | i | 28µM* | 4% | ? | 20µM*
CC(C)CN1CCN(c2ccc(Cl)nn2)C(=O)C1 | i | -5%[138 µM] | 0%[70.6 µM] | i | i
CCC(CC)c1cc([C@H]2CN3CC[C@H]2C[C@@H]3CNC(=O)c2ccc(N(C)C)cc2)nc(-c2ccncc2)n1 | i | ? | -22% | i | 20µM*
Cc1nc(-c2ccccc2Br)cc([C@H]2CN3CC[C@H]2C[C@@H]3CNC(=O)Nc2ccccc2)n1 | ? | ? | 0% | i | 79µM*
CC(=O)c1ccc(NC(=O)NC[C@H]2C[C@@H]3CCN2C[C@@H]3CN(C)Cc2ccccc2)cc1 | i | 89µM* | 1%[70.6 µM] | 3%[88.5 µM] | 100µM*
Cc1nc(-c2ccc(N(C)C)cc2)cc([C@H]2CN3CC[C@H]2C[C@@H]3CNC(=O)C2CC2)n1 | i | 100µM* | -2%[70.6 µM] | 3%[88.5 µM] | 71µM*
Cn1nc(-c2ccc3ccccc3c2)cc1[C@H]1CN2CC[C@H]1C[C@@H]2CNC(=O)c1cccs1 | ? | 25µM* | -4% | 2% | 20µM*
CC(=O)c1ccc(NC(=O)NC[C@H]2C[C@@H]3CCN2C[C@@H]3c2cc(-c3ccco3)nc(C)n2)cc1 | i | ? | 6% | 2% | 79µM*
COc1cc2c(cc1OCc1ccccc1)NC(=O)C21CCN(c2cnccn2)CC1 | i | 79µM* | -27%[70.6 µM] | 2%[88.5 µM] | 63µM*
SMILES | FLuc inh | 3T3 cytotox | hNpr1 antagonist | GPT2 inhibitor | HEK cytotox
CCCNC(=O)OC[C@H]1C[C@@H]2CCN1C[C@@H]2c1cc(-c2ccc3ccccc3c2)nn1C | i | 32µM* | -10%[70.6 µM] | 2%[88.5 µM] | 63µM*
COc1cc2c(cc1CCc1ccccc1)N(C(=O)c1ccnn1C)CC21CCN(C(C)=O)CC1 | i | ? | 2% | -1% | ?
CCCCCn1cc(C(=O)Cc2ccccc2OC)c2ccccc21 | · | · | · | -24% | ·
COc1cc2c(cc1OCC1CC1)NC(=O)C21CCN(C(=O)c2cccc(C#N)c2)CC1 | i | ? | 0%[70.6 µM] | 5%[88.5 µM] | 79µM*
Cn1nc(C2CCCC2)cc1[C@H]1CN2CC[C@H]1C[C@@H]2CNC(=O)Nc1ccccc1 | i | ? | 6%[70.6 µM] | -4%[88.5 µM] | 100µM*
CC[C@H]1CN2CC[C@H]1C[C@@H]2CNC(=S)Nc1ccc(C)cc1Br | i | 45µM* | -18%[70.6 µM] | i | ?
COc1ccc(C(=O)NC[C@H]2C[C@@H]3CCN2C[C@@H]3c2cc(-c3ccc4ccccc4c3)nn2C)cc1 | i | ? | 1% | 1% | 18µM*
CCS(=O)(=O)N1[C@H]2CC[C@@H]1c1cnc(-c3ccc(F)cc3)nc1C2 | i | -30% | ? | ? | 40µM*
COc1ccc(NC(=O)NC[C@H]2C[C@@H]3CCN2C[C@@H]3c2cc(-c3cccs3)nn2C)cc1 | i | ? | 3% | 0% | ?
COc1cc2c(cc1OCc1ccccc1)NC(=O)C21CCN(c2nc(C)cnc2C)CC1 | i | ? | -23% | -10% | 35µM*
CC(=O)c1cccc(NC(=O)NC[C@H]2C[C@@H]3CCN2C[C@@H]3c2cc(-c3cccs3)nc(C)n2)c1 | i | 32µM* | -2% | -7% | 22µM*
C#C[C@H]1CN2CC[C@H]1C[C@@H]2CNC(=O)c1ccc(C#N)cc1 | i | 0%[138 µM] | 5%[70.6 µM] | -4%[88.5 µM] | 0%[172 µM]
COc1ccccc1-c1cc([C@H]2CN3CC[C@H]2C[C@@H]3CNC(=O)CCC(=O)O)nc(C)n1 | i | -10% | -1% | i | -8%
COc1cc2c(cc1OC1CCCC1)NC(=O)C21CCN(C(=O)Cc2ccccc2)CC1 | i | 89µM* | ? | ? | 79µM*
CNCc1cccnc1 | · | i | · | ? | 3%[230 µM]
c1cc(CN2C[C@H](c3ccc4c(c3)OCO4)[C@@H]3[C@H]2C2CCN3CC2)ccn1 | i | -25% | 0% | -3% | 1%
COc1ccc(S(=O)(=O)NC[C@H]2C[C@@H]3CCN2C[C@@H]3CN2CCOCC2)cc1 | i | -1%[174 µM] | -2%[70.6 µM] | -1%[88.5 µM] | 0%[172 µM]
Cc1ccc(C(=O)NC[C@H]2C[C@@H]3CCN2C[C@@H]3c2cc(-c3cccs3)nn2C)cc1 | i | 112µM* | 2%[70.6 µM] | -8%[88.5 µM] | ?
Cc1cccc(NC(=O)N2[C@H]3CC[C@@H]2c2cnc(-c4ccccc4)nc2C3)c1 | i | ? | -29% | 3% | 40µM*
